The values that follow come from PubChem BioAssay AID720597 (Broad Institute, 2013).

Entries with a potency or affinity are not part of this list. Activity calls are given as the source filed them.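 How the source made its calls: active means fitted half-maximal dose no more than twice the top valid tested dose, for compounds that lower signal; inconclusive means fit invalid, or curve flat with activity between -70 and -30; inactive means potency past limit, curve flat within ±30, or signal increasing.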

The target in this assay is NAD-dependent protein deacylase sirtuin-5, mitochondrial (Homo sapiens) (UniProt Q9NXA8). The assay is described as follows: SIRT5 deacylase inhibitors, dose response, biochemical, fluorescence imaging, cherry-pick, set 6 (AID 720597).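 Further: lower AMC signal can also come from blocking the trypsin step; 0% = median of neutral control wells and -100% = median of positive control wells.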 Particulars: Purified SirT5, succinyl-peptide-AMC/trypsin fluorescence; series mostly up to 15 µM; activity change, negative = inhibition: at the top concentration.
NAD-dependent protein deacylase sirtuin-5, mitochondrial (Homo sapiens), sequence (Q9NXA8 whole entry, looked up): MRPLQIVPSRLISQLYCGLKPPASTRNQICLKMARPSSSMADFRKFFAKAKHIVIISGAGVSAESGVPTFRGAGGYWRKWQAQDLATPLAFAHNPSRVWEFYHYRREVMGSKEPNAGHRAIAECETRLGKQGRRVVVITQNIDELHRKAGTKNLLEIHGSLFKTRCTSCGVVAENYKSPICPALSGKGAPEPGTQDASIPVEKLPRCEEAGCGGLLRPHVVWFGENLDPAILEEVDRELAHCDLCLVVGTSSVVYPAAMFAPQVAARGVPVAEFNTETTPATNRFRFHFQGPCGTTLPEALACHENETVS
In the case of `C[C@@H]1CN([C@H](C)CO)C(=O)c2cccc(NC(=O)c3ccncc3)c2O[C@@H]1CN(C)S(C)(=O)=O`, the “activity change, negative = inhibition” value was -27.8% (inactive).
The figure for `C[C@@H]1CN([C@@H](C)CO)S(=O)(=O)c2ccc(C#Cc3ccccc3F)cc2O[C@@H]1CN(C)C(=O)c1ccc2c(c1)OCO2` is -22.3% (inactive); for `Cc1ccccc1S(=O)(=O)N1CCCCN2[C@H](CO)[C@@H](c3ccc(-c4ccccc4)cc3)[C@@H]2C1` it is -8.88% (inactive).
As to `CNC[C@H]1Oc2c(NC(=O)c3ccc(-c4nccs4)cc3)cccc2C(=O)N([C@H](C)CO)C[C@H]1C`, the “activity change, negative = inhibition” value is -12.1% (inactive).
The figure for `CC(C)CC#Cc1ccc2c(c1)O[C@H](CN(C)C(=O)C1CCCCC1)[C@@H](C)CN([C@H](C)CO)S2(=O)=O` is 9.78% (inactive).
Regarding `COc1ccc(S(=O)(=O)N(C)C[C@@H]2OCCCC[C@H](C)Oc3ccc(NS(=O)(=O)c4ccc(C)cc4)cc3C(=O)N([C@H](C)CO)C[C@H]2C)cc1`, the “activity change, negative = inhibition” value was -12.7% (inactive).
Next, `C[C@@H]1CN([C@H](C)CO)C(=O)c2cc(NS(=O)(=O)c3cccs3)ccc2O[C@@H](C)CCCCO[C@@H]1CN(C)Cc1ccc(C(F)(F)F)cc1`: -13% (inactive).
On to `Cc1cccc(-c2ccc([C@H]3[C@H](CO)N4CCCCN(S(=O)(=O)c5cccc(C)c5)C[C@@H]34)cc2)c1`, for which the “activity change, negative = inhibition” value is -30.5% (inactive).
Turning to `CCCNC(=O)N1[C@H](CO)[C@H](c2ccccc2)C12CN(C(=O)CC1CC1)C2`, the “activity change, negative = inhibition” value was -21.9% (inactive).
Next, `COc1ccc(S(=O)(=O)Nc2ccc3c(c2)C(=O)N([C@@H](C)CO)C[C@H](C)[C@H](CN(C)Cc2ccc(C(F)(F)F)cc2)OCCCC[C@@H](C)O3)cc1`: -19.8% (inactive); `COc1ccccc1-c1ccc2c(c1)O[C@@H](CN(C)Cc1ccc3c(c1)OCO3)[C@H](C)CN([C@@H](C)CO)S2(=O)=O`: 22% (inactive).
